Experimental data reported in PubChem BioAssay AID720541 (National Center for Advancing Translational Sciences (NCATS), 2013).
Screen size: about 1,300 compounds; about 420 (32%) were called active. Not shown: some 32% with an inconclusive outcome. The list shows a part of the results. A number with no mark means an inactive call. The call rests on the fitted dose curve; in most records, active means well fitted inhibition curve with a large enough effect; inconclusive means small, poorly fitted or top-dose-only effect; inactive means no such curve, though single readings can be large or run the other way.

These compounds were tested against C-terminal-binding protein 1 (Homo sapiens) (UniProt Q13363) (assay: qHTS for Inhibitors of the Phosphatase Activity of Eya2: Carboxyl-terminal binding protein (CtBP) Counterscreen for Cherry-picked Compounds). Conditions: purified protein-protein binding, AlphaScreen, 3 h; series mostly up to 46.1 µM; activity change, negative = inhibition: at the top concentration.
How it was run: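 AlphaScreen using 25 nM GST-E1A with 25 nM CtBP-6xHIS; compounds at 2.5 nM–46 uM final, 2 h at room temperature, then donor/acceptor beads (20 ug/mL) for 1 h in the dark. Signal normalized to E1A peptide inhibitor (maximum inhibition) and DMSO.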
Further: nearly all actives have a fitted effect of over 65% in size.
On the % scale 0 is the no-effect control and ±100 the full control effect; potency means the concentration at half of the fitted maximal effect.

SMILES | activity change, negative = inhibition | Potency
O=C(CC1(O)C(=O)Nc2ccccc21)c1ccccc1 (configuration not stated) | 12.8% | 
Cc1ccc(S(=O)(=O)N2c3ccccc3-c3c(ssc3=S)C2(C)C)cc1 |  | 15.1 µM (active)
COc1ccc(N2CCN(C(c3ccco3)c3sc4nc(C)nn4c3O)CC2)cc1 (configuration not stated) | -20.4% | 
OC(COc1ccc2cc(Br)ccc2c1)Cn1ccnc1 (configuration not stated) | -3.87% | 
COc1ccc(-n2c(SCC(=O)Nc3cc(C(=O)O)ccc3C)nc3ccccc3c2=O)cc1Cl |  | 8.49 µM (active)
O=C(Nc1cccc(O)c1)c1cccc(C(=O)Nc2cccc(O)c2)c1 |  | 8.49 µM (active)
C1=Cc2ccccc2/C1=C\c1cc2c3c(c1)CCCN3CCC2 |  | 8.49 µM (active)
CC1=C(/C=C/C(C)=C/C=C/C(C)=C/C(=O)Nc2ccc(O)cc2)C(C)(C)CCC1 | -22% | 
CCc1nc2ccc(C(=O)NCCOc3ccc(OC)cc3)cn2c1N(CCC(C)C)CCN(C)C | -15% | 
Oc1ccc(-c2nc3c4c(ncn3n2)-c2ccccc2CC42CCCC2)cc1 | -5.04% | 
Cc1c(C(=O)/C=C/N(C)C)nnn1-c1ccc(Cl)cc1Cl | 3.68% | 
COc1ccc(OC)c(NC(=O)CSc2nc(-c3ccccc3)cc(=O)[nH]2)c1 | -21.4% | 
Cc1cc(/C=N/NC(=O)c2ccccn2)c(C)n1-c1cccc([N+](=O)[O-])c1 |  | 15.1 µM (active)
CC1CCCCC1Nc1nc2ccc(Cl)cc2n2cnnc12 (configuration not stated) | -14.8% | 
Nc1ccc(N2CCCCC2)c2nonc12 |  | 6.75 µM (active)
Cc1sc2nc3ccc(N4CCCCC4)nn3c(=O)c2c1C |  | 13.5 µM (active)
CCCCC(Sc1ccc2nnc(-c3ccccn3)n2n1)C(=O)O (configuration not stated) |  | 13.5 µM (active)
CCc1ccc(N=C2NC(=O)/C(=C/c3cc(OC)c(O)c(OC)c3)S2)cc1 |  | 19 µM (active)
CCOC(=O)NNc1nncc2ccccc12 | 10.1% | 
Cc1cc2oc(C(=O)N(Cc3ccc(N(C)C)cc3)CC3CCCO3)c(C)c2cc1C (configuration not stated) | -65.1% | 
COc1ccccc1OCC(=O)Nc1ccc(C(=O)Nc2ccccc2C(=O)O)cc1 |  | 16.9 µM (active)

SMILES | activity change, negative = inhibition | Potency
CN(C)c1ccc(/C=C/C=C2/C=Cc3ccccc32)cc1 |  | 5.36 µM (active)
O=C(COC(=O)c1cc(=O)[nH]c2ccccc12)Nc1cccc(S(=O)(=O)N2CCOCC2)c1 | -20.2% | 
COc1ccc(/C=C2\CCc3ccccc3C2=O)cc1CN1CCOCC1 |  | 13.5 µM (active)
CCOc1cc(/C=C2/NC(=O)NC2=O)cc(Br)c1OCc1ccc(C(=O)O)cc1 | -28.6% | 
CN(C)c1ccc(C(=C2C=CC(=[N+](C)C)C=C2)c2c(O)c(S(=O)(=O)[O-])cc3cc(S(=O)(=O)O)ccc23)cc1 |  | 9.53 µM (active)
CC1(C)CC(=O)C(C2C3=C(CC(C)(C)CC3=O)Oc3c(Br)cc(Br)cc32)=C(O)C1 (configuration not stated) |  | 4.78 µM (active)
FC(F)(F)c1ccc(CN2C[C@@H]3C(c4ccc(Cl)nc4)C4(c5cccnc5)CC3(C4)[C@H]2c2ccccc2)cc1 (some centres not stated) | -13.9% | 
Cc1ccc(Nc2c(-c3ccccn3)nc3ccc(C)cn23)cc1 |  | 4.26 µM (active)
CN(C)c1ccc(-c2ccnc3c2CC(C)(C(=O)Nc2ccc(Cl)c(C(F)(F)F)c2)O3)cc1 (configuration not stated) | -29.7% | 
Cc1c(C(=O)O)c(O)cc2c1C(=O)c1c(O)c([C@H]3O[C@H](CO)[C@@H](O)[C@H](O)[C@H]3O)c(O)c(O)c1C2=O |  | 19 µM (active)
Cn1c(=O)c(N)c2c3c(c(Br)ccc31)C(=O)c1ccccc1-2 |  | 9.53 µM (active)
COc1ccc([C@H]2CC(=O)C=C(c3ccnc4ccc(Cl)cc34)C2)cc1 | -17.1% | 
COc1cc(CNC(=O)Nc2nc(C(N)c3ccccc3)cs2)cc(OC)c1OC (configuration not stated) |  | 13.5 µM (active)
COc1ccccc1NC(=O)c1ccc(NC(=O)Cc2n[nH]c(=O)c3ccccc23)cc1 | 6.99% | 
CNc1c(Br)cc(C(O)C2=CCc3ccccc32)cc1Br (configuration not stated) | -6.01% | 
O=C(Oc1ccc2ccc(=O)oc2c1)c1cccs1 | -6.55% | 
Cc1cccc(N2CCN(C(=O)C3COc4ccccc4O3)CC2)c1C (configuration not stated) | 1.89% | 
O=C(COc1ccccc1)Nc1nnc(-c2ccco2)o1 |  | 16.9 µM (active)
COc1ccc(NC(=O)c2ccc(CN3CCc4ccccc4C3)cc2)c(OC)c1 | -22.2% | 
Cc1ccc(C(=O)Oc2ccc3ccc(=O)oc3c2)cc1 | -3.56% | 
Cc1c(CC(=O)NCC(=O)O)c(=O)oc2cc3occ(-c4ccccc4)c3cc12 |  | 13.5 µM (active)

SMILES | activity change, negative = inhibition | Potency
Cc1oc(-c2ccc(-c3ccccc3)cc2)nc1CN(C)C1CCOC1 (configuration not stated) | -27.8% | 
O=C(Nc1ccccc1)c1ccc2nc(-c3ccco3)c(-c3ccco3)nc2c1 |  | 13.5 µM (active)
O=C(O)/C=C/C(=O)Nc1ccc2c(c1)C(=O)c1ccccc1C2=O |  | 7.57 µM (active)
CCCc1ccc(C#N)c(SC2CC(=O)N(c3ccc(OC)cc3)C2=O)n1 (configuration not stated) | -12.5% | 
CCOc1ccc2[nH]c3nc(SCC(=O)NC4CCCC4)nnc3c2c1 | 23.6% | 
C[n+]1ccc(/C=C/c2cc[n+](C)c3ccccc23)c2ccccc21 |  | 15.1 µM (active)
Cc1cccc2cn[nH]c12 | 3.72% | 
CN(C)c1ccc(/C=C2\C(Cl)=Cc3ccccc32)cc1 |  | 6.75 µM (active)
Cc1nn2c(c1-c1ccccc1)NC1=C(C(=O)CCC1)C2c1ccccc1 (configuration not stated) | 3.34% | 
O=C(CCS(=O)(=O)c1ccc(Br)cc1)N1CCCCCC1 | 6.61% | 
CCCc1cc(=O)[nH]c(SCC(=O)Nc2ccc(C)cc2)n1 | 2.2% | 
CN(C)S(=O)(=O)n1cnc2ccccc21 | 2.9% | 
O=C1NC(=O)/C(=C\c2ccccc2OCc2cccc([N+](=O)[O-])c2)N1 | -13% | 
Cc1nc(COC(=O)c2c(C)nn(-c3ccccc3)c2C)cs1 | 5.54% | 
O=C(NN=C1CCCC1)c1[nH]c2ccc(Br)cc2c1-c1ccccc1 | -4.82% | 
O=C(COc1ccccc1/C=C1/NC(=O)NC1=O)Nc1ccccc1 | -22% | 
Nc1ccc2nc3c(=O)[nH]c(=S)[nH]c3nc2c1 |  | 3.79 µM (active)
Cc1cnc2ccc(I)cc2c1/C=C/c1ccc(N(C)C)cc1 |  | 10.7 µM (active)
COc1cc(NS(=O)(=O)c2ccc(N/C=C\C(=O)c3ccc(OC)c(OC)c3)cc2)nc(OC)n1 |  | 8.49 µM (active)
COc1ccc(N2CCN(Cc3cc4c(cc3Br)OCCO4)CC2)cc1 |  | 12 µM (active)
